Source: PubChem BioAssay (NCATS)
Several values for one entry are separate records, joined by “and”; a condition that tells them apart may be missing. Identical values can stand only once. Activity calls are given as the source filed them. Unless noted, the call rests on the fitted dose curve; in most records, active means well fitted curve in the direction sought with a large enough effect; inconclusive means small, poorly fitted or top-dose-only effect, or another doubt; inactive means no such curve, though single readings can be large; an effect the other way counts as inactive or inconclusive.

Key:
[1] = qHTS assay for cell viability of HEK293 cells (AID 743288); conditions: ATP luminescence (CellTiter-Glo), 18 h; max response: hits give low values; further: nearly all actives have a fitted effect of over 50% in size; further: potency means the concentration at half of the fitted maximal effect; on max response: on the % scale 0 is the no-effect control and ±100 the full control effect
In short: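 Parental HEK293 cells, 2,000 per well, preincubated at least 5 h at 37 C, then exposed to compounds in DMSO for 18 h at 37 C. Viability by CellTiter-Glo ATP luminescence after 30 min at room temperature.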

[2] = Cellular Toxicity (caspase-3) Jurkat (AID 655); conditions: Jurkat caspase-3 activation, luminescence; caspase-3 activation: at 92.2 µM (top of the series), DMSO = 0%, tamoxifen = 100%;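 further: cells exposed to compound for 16 h at 37 °C before reading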
In short: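 Jurkat cells (5000/well) in complete medium exposed 16 h at 37 C; caspase-3/7 activity read by Caspase-Glo luminescence after 20 min at room temperature. Normalized to DMSO and 100 uM tamoxifen; AC50 from Hill fits.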

[3] = Cellular Toxicity (caspase-3) H-4-II-E (AID 663); conditions: H-4-II-E rat hepatoma, scaled: DMSO 0%, 100 µM tamoxifen 100%; at 92.2 µM (top of the series);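 further: cells exposed to compound for 16 hr before readout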
In short: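 Apoptosis induction is scored as increased luminescence from caspase 3/7 substrate cleavage in rat hepatoma H-4-II-E cells exposed to compound for 16 hr. Activity is scaled between DMSO and 100 uM tamoxifen.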

[4] = MultiTox-Fluor Cytotoxicity Assay - LYMP1-002 - Dead Cells (AID 960); further: nearly all actives have a fitted effect of over 60% in size; further: potency means the concentration at half of the fitted maximal effect
In short: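 Human lymphoblastoid cells (LYMP1-002), 2500/well in complete medium, were exposed to compounds for 16 hr at 37 C. Dead-cell protease activity was read as bis-AAF-R110 fluorescence (Ex/Em 485/520), normalized to DMSO and 15 uM tetraoctylammonium bromide; AC50 from Hill fits.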

[5] = Cell Viability - LYMP2-004 (AID 966); further: nearly all actives have a fitted effect of over 65% in size; further: potency means the concentration at half of the fitted maximal effect
In short: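 Human lymphoblastoid cells (2500/well) in complete medium were treated with compounds for 24 hr at 37 C, then intracellular ATP was measured by CellTiter-Glo luminescence. AC50 values came from Hill-equation fits of concentration-response data.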

[6] = Cell Viability - LYMP2-013 (AID 970); further: nearly all actives have a fitted effect of over 55% in size; further: potency means the concentration at half of the fitted maximal effect
In short: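 Human lymphoblastoid cells, 2500/well, were preincubated 5 hr at 37 C, then treated with compounds for 24 hr at 37 C in complete medium. Intracellular ATP was read by CellTiter-Glo luminescence; AC50 from Hill-equation fits of concentration-response data.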

[7] = Cell Viability - LYMP2-014 (AID 983); further: nearly all actives have a fitted effect of over 50% in size; further: potency means the concentration at half of the fitted maximal effect
In short: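 Human lymphoblastoid cells (2500/well) were pre-incubated 5 hr at 37 C, then exposed to compounds in complete medium for 24 hr at 37 C. Intracellular ATP was read by CellTiter-Glo luminescence after 30 min at room temperature; AC50 from Hill fits.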

[8] = Cell Viability - LYMP2-026 (AID 989); further: nearly all actives have a fitted effect of over 50% in size; further: potency means the concentration at half of the fitted maximal effect
In short: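 Human lymphoblastoid cells (2500/well) in complete medium were preincubated 5 hr at 37 C, then exposed to compounds for 24 hr at 37 C. Cellular ATP was read by CellTiter-Glo luminescence; AC50 from Hill-equation fits of concentration-response data.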

[9] = target: Estrogen receptor (Homo sapiens) (UniProt P03372); experiment: qHTS assay for small molecule antagonists of estrogen receptor alpha signaling (AID 588513; active means well fitted curve in the direction sought with a large enough effect in the signal ratio, with a control signal flat, not every such curve was filed as active; inconclusive means small, poorly fitted or top-dose-only effect, or effect the other way, or a change in a side signal; inactive means no such curve, though single readings can be large or run the other way; the % refers to the signal ratio; further: potency means the concentration at half of the fitted maximal effect)
In short: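 ER-alpha-UAS-bla GripTite HEK 293 cells in 2% charcoal/dextran-treated FBS medium; compounds titrated (1:2, duplicate), then stimulated with 0.5 nM 17-beta-estradiol for 18 h at 37C. CCF4 beta-lactamase fluorescence; Hill-fit IC50 and efficacy.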

[10] = target: Peroxisome proliferator-activated receptor delta (Homo sapiens) (UniProt Q03181); experiment: qHTS assay for small molecule agonists of peroxisome proliferator-activated receptor delta signaling (AID 588534; calls by dose curve;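 further: 0% = DMSO basal wells and 100% = positive control agonist at 10 µM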)
In short: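 Cell-based beta-lactamase reporter assay run in agonist mode: cells seeded and incubated 5 hrs at 37 C, compounds added and incubated 18 hrs at 37 C. CCF4 dye fluorescence read after 2 hrs at RT; EC50 and efficacy from Hill fits.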

[11] = target: Vitamin D3 receptor (Homo sapiens) (UniProt P11473); experiment: qHTS assay for small molecule agonists of vitamin D receptor signaling (AID 588543; calls by dose curve;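 further: 0% = DMSO basal and 100% = reference agonist control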)
In short: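 VDR-UAS-bla HEK293T cells, 2000/well, 2% charcoal-stripped FBS; compound titration 16 h at 37 C; CCF4 beta-lactamase ratio read. Normalized to 50 nM 1-alpha,25-dihydroxyvitamin D3 (100%) and DMSO; Hill fit gives EC50, efficacy.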

[12] = target: Thyroid hormone receptor beta (Homo sapiens) (UniProt P10828); experiment: qHTS assay for small molecule agonists of thyroid hormone receptor beta signaling (AID 588545; calls by dose curve;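 further: 0% = DMSO only and 100% = 10 nM T3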)
In short: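 TR-UAS-bla GripTite HEK 293 cells (2500/well, medium with 2% charcoal/dextran FBS) were treated in agonist mode for 18 h at 37 C, titrated. Beta-lactamase was read by CCF4 ratio after 2 h; normalized to 10 nM T3 (100%) and DMSO, Hill-fitted for EC50 and efficacy.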

[13] = target: Voltage-gated inwardly rectifying potassium channel KCNH2 (Homo sapiens) (UniProt Q12809); experiment: qHTS Assay for Small Molecule Inhibitors of the Human hERG Channel Activity (AID 588834);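 further: lower thallium flux fluorescence means stronger hERG block; nearly all actives have a fitted effect of over 50% in size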; further: potency means the concentration at half of the fitted maximal effect
In short: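 U2OS cells BacMam-transduced with hERG, 2000 cells/well, compound ~10 min at 37 °C before stimulation buffer. FluxOR thallium flux fluorescence read kinetically on FDSS; decrease indicates block; AC50 from Hill fits.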

[14] = qHTS assay for small molecule agonists of the antioxidant response element (ARE) signaling pathway (AID 651741; active means well fitted activation curve with a large enough effect in the signal ratio; inconclusive means small, poorly fitted or top-dose-only effect, or effect the other way, or a change in a side signal; the % refers to the signal ratio; further: potency means the concentration at half of the fitted maximal effect; on activation: % of control where 0% means no effect)
In short: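 Seeding 2,000 ARE-bla HepG2 cells per well preceded a 5 h incubation at 37 C/5% CO2 and a 16 h compound exposure at 37 C. Beta-lactamase reporter activity was then quantified by fluorescence after 2 h with LiveBLAzer B/G FRET substrate.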

[15] = qHTS assay for small molecule disruptors of the mitochondrial membrane potential - 1 hr assay (AID 651754; calls by dose curve; further: nearly all actives have a fitted effect of over 35% in size; further: potency means the concentration at half of the fitted maximal effect)
In short: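 HepG2 cells, attached overnight at 37C, were exposed to compound or DMSO vehicle for 1 hr at 37C, 5% CO2, then stained with Mito-MPS dye for 30 min. Red aggregate versus green monomer fluorescence reports membrane potential.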

[16] = target: Nuclear receptor ROR-gamma (Homo sapiens) (UniProt P51449); experiment: qHTS assay for small molecule antagonists of the retinoid-related orphan receptor gamma (ROR-gamma) signaling pathway (AID 651802); further: nearly all actives have a fitted effect of over 60% in size; further: potency means the concentration at half of the fitted maximal effect
In short: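 CHO cells carrying TET-inducible ROR-gamma and an ROR response element–luciferase reporter were exposed to compound, then induced with doxycycline. After 16hr at 37C, luminescence was read; lower signal indicates antagonism.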

[17] = MultiTox-Fluor Cytotoxicity Assay - LYMP1-001 - Dead Cells (AID 946); further: potency means the concentration at half of the fitted maximal effect
In short: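 AC50 from Hill fit of concentration-response; data normalized to DMSO (basal) and 15 uM tetraoctylammonium bromide (100%). LYMP1-001 lymphoblastoid cells, 2500/well, 16 hr compound at 37 C; dead-cell protease fluorescence, Ex/Em 485/520.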

[18] = target: Glucocorticoid receptor (Homo sapiens) (UniProt P04150); experiment: qHTS assay for small molecule agonists of glucocorticoid receptor signaling (AID 588532; active means well fitted curve in the direction sought with a large enough effect in the signal ratio, with a control signal flat; inconclusive means small, poorly fitted or top-dose-only effect, or a change in a side signal; inactive means no such curve, though single readings can be large or run the other way; the % refers to the signal ratio;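 further: 100% = dexamethasone at 0.1 µM and 0% = DMSO only wells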); conditions: HeLa MMTV-bla, beta-lactamase ratio, agonist, 18 h; activation: hits give high values, percent of dexamethasone control, DMSO zero
In short: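 Agonist-mode qHTS: GRE-driven beta-lactamase in HeLa cells exposed 18 h to titrated compounds (up to 92 uM), then CCF4 ratio read after 2 h at RT; Hill-fitted EC50, efficacy relative to 0.1 uM dexamethasone.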

[19] = qHTS assay for small molecule activators of the p53 signaling pathway (AID 651743; active means well fitted activation curve with a large enough effect in the signal ratio, not every such curve was filed as active; inconclusive means small, poorly fitted or top-dose-only effect, or a change in a side signal; the % refers to the signal ratio; further: potency means the concentration at half of the fitted maximal effect; on activation: % of control where 0% means no effect); conditions: HCT-116 p53RE-bla, beta-lactamase FRET ratio, 16 h; activation: hits give high values
In short: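 Screen for p53 pathway agonists uses stably transfected p53RE-bla HCT-116 cells, 4,000 per well, treated 16 h at 37 C with compounds in DMSO.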

[20] = qHTS assay for small molecule antagonists of the retinoid-related orphan receptor gamma (ROR-gamma) signaling pathway - cell viability counter screen (AID 720652; active means well fitted curve in the direction sought with a large enough effect in the repeat runs; inconclusive means weak or mixed curves; inactive means no such curve, though single readings can be large; an effect the other way counts as inactive or inconclusive;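 further: compound exposure lasted 16 hr before ATP read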; further: potency means the concentration at half of the fitted maximal effect)
In short: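 Counter screen in CHO cells carrying TET-inducible ROR-gamma and an ROR response element-luciferase reporter; cells plated 5 hr, compound pinned, doxycycline added, then 16 hr at 37 C. Viability read as intracellular ATP by CellTiter-Glo luminescence.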

Chain of Thyroid hormone receptor beta (Homo sapiens) (P10828 whole entry, looked up): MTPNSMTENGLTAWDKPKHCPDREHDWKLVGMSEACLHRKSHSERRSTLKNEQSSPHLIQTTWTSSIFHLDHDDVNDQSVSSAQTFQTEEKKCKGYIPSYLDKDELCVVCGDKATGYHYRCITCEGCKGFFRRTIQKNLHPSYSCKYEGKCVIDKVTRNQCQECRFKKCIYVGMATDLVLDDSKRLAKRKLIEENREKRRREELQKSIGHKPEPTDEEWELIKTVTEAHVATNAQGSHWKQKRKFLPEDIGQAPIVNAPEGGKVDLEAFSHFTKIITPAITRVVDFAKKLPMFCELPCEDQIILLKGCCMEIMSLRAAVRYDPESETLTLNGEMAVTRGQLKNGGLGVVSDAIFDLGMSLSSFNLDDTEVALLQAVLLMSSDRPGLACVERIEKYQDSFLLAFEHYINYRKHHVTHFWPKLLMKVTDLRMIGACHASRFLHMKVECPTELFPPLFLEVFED
Chain of Glucocorticoid receptor (Homo sapiens) (P04150 whole entry, looked up): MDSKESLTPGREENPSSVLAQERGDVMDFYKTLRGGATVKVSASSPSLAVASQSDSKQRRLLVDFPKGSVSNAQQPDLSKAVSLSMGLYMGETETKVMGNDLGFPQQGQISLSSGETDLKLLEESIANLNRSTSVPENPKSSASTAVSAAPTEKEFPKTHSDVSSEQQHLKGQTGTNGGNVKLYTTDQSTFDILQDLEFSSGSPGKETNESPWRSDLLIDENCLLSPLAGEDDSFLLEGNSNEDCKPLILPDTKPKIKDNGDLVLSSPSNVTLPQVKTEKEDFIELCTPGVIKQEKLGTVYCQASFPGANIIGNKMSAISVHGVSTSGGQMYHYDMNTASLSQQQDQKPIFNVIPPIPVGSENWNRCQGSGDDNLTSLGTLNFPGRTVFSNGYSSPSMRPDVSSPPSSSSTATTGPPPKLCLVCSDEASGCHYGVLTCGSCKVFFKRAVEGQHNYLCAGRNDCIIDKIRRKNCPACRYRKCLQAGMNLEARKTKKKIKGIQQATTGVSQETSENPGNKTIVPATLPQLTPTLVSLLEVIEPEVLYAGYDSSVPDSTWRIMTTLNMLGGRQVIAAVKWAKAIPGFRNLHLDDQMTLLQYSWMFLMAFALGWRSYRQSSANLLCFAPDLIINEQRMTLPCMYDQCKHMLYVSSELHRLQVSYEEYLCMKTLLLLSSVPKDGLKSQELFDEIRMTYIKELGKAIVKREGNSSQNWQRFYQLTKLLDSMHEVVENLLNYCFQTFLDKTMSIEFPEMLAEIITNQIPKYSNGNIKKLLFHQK
Chain of Peroxisome proliferator-activated receptor delta (Homo sapiens) (Q03181 whole entry, looked up): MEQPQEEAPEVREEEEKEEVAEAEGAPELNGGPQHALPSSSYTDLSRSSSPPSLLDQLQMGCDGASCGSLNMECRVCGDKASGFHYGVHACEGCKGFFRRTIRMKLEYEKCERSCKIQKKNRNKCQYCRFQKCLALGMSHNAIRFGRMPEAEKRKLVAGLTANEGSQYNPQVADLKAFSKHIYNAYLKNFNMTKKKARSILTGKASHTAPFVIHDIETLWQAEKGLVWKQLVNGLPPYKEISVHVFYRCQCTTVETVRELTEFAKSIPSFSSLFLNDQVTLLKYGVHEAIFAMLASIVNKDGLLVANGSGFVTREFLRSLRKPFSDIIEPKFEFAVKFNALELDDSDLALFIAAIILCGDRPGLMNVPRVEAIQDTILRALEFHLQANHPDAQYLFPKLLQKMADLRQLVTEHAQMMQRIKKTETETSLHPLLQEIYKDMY
Chain of Nuclear receptor ROR-gamma (Homo sapiens) (P51449 whole entry, looked up): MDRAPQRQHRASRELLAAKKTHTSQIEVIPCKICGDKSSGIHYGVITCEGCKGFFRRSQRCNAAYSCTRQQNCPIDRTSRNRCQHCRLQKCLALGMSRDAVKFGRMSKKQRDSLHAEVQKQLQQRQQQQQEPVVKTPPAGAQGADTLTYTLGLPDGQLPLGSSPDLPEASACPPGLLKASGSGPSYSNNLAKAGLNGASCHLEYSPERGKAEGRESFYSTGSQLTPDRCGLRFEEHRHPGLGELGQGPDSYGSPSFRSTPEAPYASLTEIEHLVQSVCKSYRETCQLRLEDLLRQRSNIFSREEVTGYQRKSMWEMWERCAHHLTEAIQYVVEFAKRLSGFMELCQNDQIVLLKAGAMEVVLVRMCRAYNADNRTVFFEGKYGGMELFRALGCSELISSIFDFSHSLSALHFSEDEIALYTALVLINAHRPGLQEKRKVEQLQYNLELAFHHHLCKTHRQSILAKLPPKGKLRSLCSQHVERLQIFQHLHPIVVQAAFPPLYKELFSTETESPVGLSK
Chain of Vitamin D3 receptor (Homo sapiens) (P11473 whole entry, looked up): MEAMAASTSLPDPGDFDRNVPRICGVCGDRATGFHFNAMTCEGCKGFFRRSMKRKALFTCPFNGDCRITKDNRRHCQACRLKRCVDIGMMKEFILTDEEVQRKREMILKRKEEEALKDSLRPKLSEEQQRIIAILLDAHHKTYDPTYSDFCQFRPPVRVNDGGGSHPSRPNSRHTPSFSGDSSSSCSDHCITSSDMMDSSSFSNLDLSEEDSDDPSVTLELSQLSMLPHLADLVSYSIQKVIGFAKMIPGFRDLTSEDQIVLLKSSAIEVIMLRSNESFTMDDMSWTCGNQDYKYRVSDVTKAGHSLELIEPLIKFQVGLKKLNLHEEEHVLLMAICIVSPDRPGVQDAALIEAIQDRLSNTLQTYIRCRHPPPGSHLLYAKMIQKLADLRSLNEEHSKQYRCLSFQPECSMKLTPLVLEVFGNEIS
Chain of Voltage-gated inwardly rectifying potassium channel KCNH2 (Homo sapiens) (Q12809 whole entry, looked up): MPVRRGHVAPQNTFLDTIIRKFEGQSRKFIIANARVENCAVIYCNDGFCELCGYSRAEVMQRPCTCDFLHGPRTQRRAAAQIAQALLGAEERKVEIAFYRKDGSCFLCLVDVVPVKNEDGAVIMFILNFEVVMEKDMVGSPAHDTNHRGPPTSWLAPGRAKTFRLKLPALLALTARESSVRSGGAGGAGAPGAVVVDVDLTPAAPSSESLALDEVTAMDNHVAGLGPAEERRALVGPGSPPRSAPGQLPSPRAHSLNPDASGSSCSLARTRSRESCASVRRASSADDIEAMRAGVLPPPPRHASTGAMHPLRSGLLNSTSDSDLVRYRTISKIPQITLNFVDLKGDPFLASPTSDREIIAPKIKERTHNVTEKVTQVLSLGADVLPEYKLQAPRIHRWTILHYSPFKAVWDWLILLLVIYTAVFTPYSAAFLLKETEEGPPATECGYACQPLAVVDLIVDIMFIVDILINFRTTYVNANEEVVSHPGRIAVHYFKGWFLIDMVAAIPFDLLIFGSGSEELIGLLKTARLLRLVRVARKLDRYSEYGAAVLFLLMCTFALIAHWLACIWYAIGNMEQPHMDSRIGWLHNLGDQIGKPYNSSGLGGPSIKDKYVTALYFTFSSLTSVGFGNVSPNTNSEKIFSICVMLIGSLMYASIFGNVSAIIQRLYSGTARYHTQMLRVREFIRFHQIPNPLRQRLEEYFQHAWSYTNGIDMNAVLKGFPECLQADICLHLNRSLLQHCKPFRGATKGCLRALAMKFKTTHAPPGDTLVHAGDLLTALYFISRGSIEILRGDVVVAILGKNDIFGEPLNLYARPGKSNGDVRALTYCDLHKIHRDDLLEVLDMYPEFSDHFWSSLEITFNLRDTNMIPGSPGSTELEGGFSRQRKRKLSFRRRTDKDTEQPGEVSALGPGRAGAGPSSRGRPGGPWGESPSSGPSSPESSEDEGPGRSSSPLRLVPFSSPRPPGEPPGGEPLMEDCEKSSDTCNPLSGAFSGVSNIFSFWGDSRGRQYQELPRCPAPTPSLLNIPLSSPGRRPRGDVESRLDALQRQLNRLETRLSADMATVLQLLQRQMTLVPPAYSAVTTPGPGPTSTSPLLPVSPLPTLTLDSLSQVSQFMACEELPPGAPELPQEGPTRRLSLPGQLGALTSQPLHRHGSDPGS
Chain of Estrogen receptor (Homo sapiens) (P03372 whole entry, looked up): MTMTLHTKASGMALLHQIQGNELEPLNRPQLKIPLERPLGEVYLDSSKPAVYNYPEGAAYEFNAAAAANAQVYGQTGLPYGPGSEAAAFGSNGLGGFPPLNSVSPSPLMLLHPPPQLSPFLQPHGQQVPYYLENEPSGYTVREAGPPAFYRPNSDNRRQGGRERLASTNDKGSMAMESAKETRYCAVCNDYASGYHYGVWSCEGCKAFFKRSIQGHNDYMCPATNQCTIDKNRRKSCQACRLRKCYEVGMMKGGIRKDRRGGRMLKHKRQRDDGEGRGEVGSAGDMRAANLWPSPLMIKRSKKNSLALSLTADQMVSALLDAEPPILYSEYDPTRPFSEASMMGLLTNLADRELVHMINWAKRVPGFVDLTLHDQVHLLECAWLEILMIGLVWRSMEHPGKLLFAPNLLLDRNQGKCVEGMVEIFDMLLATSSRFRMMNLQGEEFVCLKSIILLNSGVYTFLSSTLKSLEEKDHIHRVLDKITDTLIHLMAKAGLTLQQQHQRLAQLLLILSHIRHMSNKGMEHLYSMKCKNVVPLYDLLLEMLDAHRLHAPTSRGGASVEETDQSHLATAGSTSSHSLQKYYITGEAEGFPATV

O=[N+]([O-])c1ccccc1Cl
inactive: max response [1] -0.622% and -10.4%

Clc1ccc(C(c2ccc(Cl)cc2)C(Cl)Cl)cc1
inactive: caspase-3 activation [2] 22.6% | Potency [5] | Potency [6] | Potency [7] | Potency [8] | outcome [10] | outcome [11] | Potency [12]
active: caspase-3 activation [3] 87.3% | Potency [4] 15.8 µM | Potency [9] 39.8 µM [inconclusive] | Potency [13] 22.4 µM | Potency [14] 66.8 µM and 61.1 µM | Potency [15] 59.6 µM | Potency [16] 37.6 µM

N#CSCSC#N
active: caspase-3 activation [2] -5.48% | Potency [17] 25.1 µM | Potency [4] 10 µM | Potency [5] 6.31 µM | Potency [6] 6.31 µM | Potency [7] 7.94 µM | Potency [8] 7.94 µM | Potency [13] 31.6 µM | Potency [19] 25.1 µM | Potency [20] 9.44 µM | Potency [1] 28.2 µM
inactive: caspase-3 activation [3] -3.87% | activation [18] 0.19% | Potency [15]

COP(=O)(OC)O/C(=C\Cl)c1cc(Cl)c(Cl)cc1Cl
inactive: caspase-3 activation [3] 2.54% | Potency [17] | Potency [4] | Potency [9] | Potency [12] | Potency [13] | activation [19] -0.853% | Potency [20] | max response [1] -7.38%
active: Potency [14] 37.6 µM

O=[N+]([O-])C(Br)Br
inactive: Potency [17] | Potency [4] | activation [18] -5.74% | outcome [10] | outcome [11] | Potency [12] | activation [19] 12.3% | Potency [15] | max response [1] -25.4%
active: Potency [5] 25.1 µM | Potency [6] 12.6 µM | Potency [7] 15.8 µM | Potency [8] 20 µM | Potency [13] 50.1 µM | Potency [16] 18.8 µM | Potency [20] 18.8 µM

Oc1c(Cl)cc(Cl)cc1Cl
inactive: activation [19] -6.01% and -1.45%

FC(F)(F)c1ccc(Cl)cc1
inactive: caspase-3 activation [2] 2.36% | caspase-3 activation [3] 1.12% | Potency [17] | Potency [4] | Potency [5] | Potency [6] | Potency [7] | Potency [8] | Potency [9] | activation [18] 4.86% | outcome [10] | outcome [11] | Potency [12] | Potency [13] | Potency [14] | activation [19] -2.63% and 1.33% | Potency [15] | Potency [16] | Potency [20] | max response [1] -1.88% and 4.63%

Cc1ccc2ccccc2c1C
inactive: max response [1] 5.03%

O=[N+]([O-])c1cc(C(F)(F)F)cc([N+](=O)[O-])c1Cl
inactive: caspase-3 activation [3] 24.4% | Potency [17] | Potency [4] | Potency [9] | activation [18] -2.51% | outcome [10] | outcome [11] | Potency [13] | Potency [14] | Potency [15] | Potency [16]
active: Potency [6] 39.8 µM | Potency [7] 50.1 µM | Potency [8] 31.6 µM | Potency [20] 66.8 µM

Cc1ccc(O)cc1C
inactive: max response [1] 6.02%

CN(C)c1ccc(N=O)cc1
inactive: caspase-3 activation [3] -1.57% | Potency [12] | Potency [13] | activation [19] -1.31%
active: Potency [4] 3.16 µM | Potency [5] 0.794 µM | Potency [6] 1.58 µM | Potency [7] 2.51 µM | Potency [8] 2.51 µM | Potency [9] 22.4 µM [inconclusive] | Potency [14] 13.3 µM | Potency [16] 7.5 µM | Potency [1] 39.8 µM

[Cd+2].[Cl-].[Cl-]
inactive: caspase-3 activation [2] -2.73% | caspase-3 activation [3] -2.46% | Potency [17] | Potency [4] | outcome [11] | Potency [12] | activation [19] -8.9%
active: Potency [9] 44.7 µM [inconclusive] | Potency [16] 3.35 µM | Potency [20] 21.1 µM

OC(c1ccc(Cl)cc1)(c1ccc(Cl)cc1)C(Cl)(Cl)Cl
active: Potency [13] 39.8 µM
inactive: Potency [17] | Potency [5] | Potency [6] | Potency [7] | Potency [8] | Potency [9] | activation [18] 4.22% | outcome [10] | outcome [11] | Potency [12] | Potency [15]

C#CCO
inactive: caspase-3 activation [2] -1.9% | caspase-3 activation [3] 0.354% | Potency [17] | Potency [4] | Potency [5] | Potency [6] | Potency [7] | Potency [8] | Potency [9] | activation [18] 0.566% | outcome [10] | outcome [11] | Potency [12] | Potency [13] | activation [19] 0.794% | Potency [16] | Potency [20] | max response [1] -6.13%
